# In the supplement of paper PMC4206461:
# Unmarked numbers belong to inactive results.
# Tested on: Pseudomonas aeruginosa PA14 dppA1-A5 penta mutant + pBBR5.DppA1 (PA14_58350)
# Experiment: respiration area under curve with compound as sole nitrogen source, 24 h (OmniLog AUC (arbitrary units)); higher = more respiration / better utilisation as nitrogen source, active = 2000 or more
# Experimental: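 Biolog Phenotype MicroArray plates PM6-PM8: each di/tripeptide is the sole nitrogen source. Tetrazolium reduction was read in the OmniLog for 24 h at 37°C and summarised as area under the respiration curve (arbitrary units). Values below 2000 count as no respiration. Strain is the SBP penta mutant complemented with DppA1 on a plasmid under its native promoter. Lys/His/Cys peptides are excluded.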
row,Structure (SMILES),respiration area under curve
1,N[C@@H](CCC(=O)O)C(=O)N[C@@H](CCC(=O)O)C(=O)O (plate: PM6),263
2,N[C@@H](CC(=O)O)C(=O)N[C@@H](Cc1ccccc1)C(=O)O (plate: PM6),1720
3,N[C@@H](Cc1ccc(O)cc1)C(=O)N[C@@H](CCC(=O)O)C(=O)O (plate: PM7),4690 (active)
4,NC(N)=NCCC[C@H](N)C(=O)N[C@@H](CC(=O)O)C(=O)O (plate: PM6),7970 (active)
5,CC(C)C[C@H](NC(=O)[C@@H](N)[C@@H](C)O)C(=O)O (plate: PM7),4760 (active)
6,O=C(O)[C@@H]1CCCN1C(=O)[C@@H]1CCCN1 (plate: PM7),8180 (active)
7,NC(=O)CC[C@H](NC(=O)[C@@H]1CCCN1)C(=O)O (plate: PM7),9270 (active)
8,NC(=O)CC[C@H](N)C(=O)NCC(=O)O (plate: PM6),5240 (active)
9,C[C@@H](O)[C@H](N)C(=O)N[C@@H](Cc1ccccc1)C(=O)O (plate: PM8),6440 (active)
10,CSCC[C@H](NC(=O)[C@@H](N)[C@@H](C)O)C(=O)O (plate: PM7),2920 (active)
11,NCC(=O)N[C@H](CC(=O)O)C(=O)O (plate: PM8),0
12,CC[C@H](C)[C@H](NC(=O)[C@@H](N)CCCN=C(N)N)C(=O)O (plate: PM6),8150 (active)
13,CC(C)[C@H](N)C(=O)N[C@@H](CC(=O)O)C(=O)O (plate: PM7),6440 (active)
14,C[C@H](NC(=O)[C@@H]1CCCN1)C(=O)O (plate: PM7),6110 (active)
15,N[C@@H](CO)C(=O)N[C@@H](CO)C(=O)O (plate: PM7),6490 (active)
16,CSCC[C@H](N)C(=O)N[C@@H](Cc1ccc(O)cc1)C(=O)O (plate: PM8),780
17,NC(N)=NCCC[C@H](N)C(=O)N[C@@H](Cc1ccc(O)cc1)C(=O)O (plate: PM6),8490 (active)
18,CC[C@H](C)[C@H](N)C(=O)N[C@@H](CCC(N)=O)C(=O)O (plate: PM6),5000 (active)
19,CSCC[C@H](N)C(=O)N[C@H](C(=O)O)C(C)C (plate: PM7),3360 (active)
20,N[C@@H](CCC(=O)O)C(=O)N[C@@H](CC(=O)O)C(=O)O (plate: PM6),19.3

row,Structure (SMILES),respiration area under curve
1,CC[C@H](C)[C@H](NC(=O)CNC(=O)CN)C(=O)O (plate: PM8),2430 (active)
2,O=C(O)CNC(=O)[C@@H]1CCCN1 (plate: PM7),6590 (active)
3,CC(C)[C@H](N)C(=O)N1CCC[C@H]1C(=O)O (plate: PM8),10300 (active)
4,CC[C@H](C)[C@H](N)C(=O)N[C@@H](CO)C(=O)O (plate: PM6),3970 (active)
5,O=C(O)[C@H](CO)NC(=O)[C@@H]1CCCN1 (plate: PM8),5440 (active)
6,N[C@@H](Cc1ccc(O)cc1)C(=O)N[C@@H](Cc1c[nH]c2ccccc12)C(=O)O (plate: PM7),2730 (active)
7,NC(=O)CC[C@H](N)C(=O)N[C@@H](CCC(=O)O)C(=O)O (plate: PM8),7630 (active)
8,NC(N)=NCCC[C@H](N)C(=O)N[C@@H](Cc1ccccc1)C(=O)O (plate: PM6),7570 (active)
9,NCC(=O)N[C@@H](CO)C(=O)O (plate: PM6),6080 (active)
10,N[C@@H](Cc1ccccc1)C(=O)N[C@@H](Cc1ccccc1)C(=O)O (plate: PM7),5690 (active)
11,NC(N)=NCCC[C@H](N)C(=O)N[C@@H](Cc1c[nH]c2ccccc12)C(=O)O (plate: PM6),7290 (active)
12,N[C@@H](Cc1c[nH]c2ccccc12)C(=O)N[C@@H](Cc1ccc(O)cc1)C(=O)O (plate: PM7),292
13,C[C@H](N)C(=O)N[C@@H](CCCN=C(N)N)C(=O)O (plate: PM6),9300 (active)
14,CC(C)C[C@H](NC(=O)[C@@H](C)N)C(=O)O (plate: PM8),286
15,C[C@H](NC(=O)[C@@H](N)Cc1c[nH]c2ccccc12)C(=O)O (plate: PM7),2360 (active)
16,CSCC[C@H](N)C(=O)N[C@H](C(=O)O)[C@@H](C)O (plate: PM8),1950
17,N[C@@H](Cc1ccccc1)C(=O)N1CCC[C@H]1C(=O)O (plate: PM7),3980 (active)
18,C[C@H](N)C(=O)N1CCC[C@H]1C(=O)O (plate: PM6),10700 (active)
19,CC(C)C[C@H](NC(=O)[C@@H](N)CC(=O)O)C(=O)O (plate: PM6),984
20,N[C@@H](CO)C(=O)NCC(=O)O (plate: PM7),6260 (active)
